Experimental data published in ChEMBL document CHEMBL4513216, “Probing the Open Global Health Chemical Diversity Library for Multistage-Active Starting Points for Next-Generation Antimalarials” (ACS Infect Dis, 2020).
In all, about 69,000 compounds went through this assay and about 8,600 (12%) showed an effect of 50% or more. Shown is part of a subset that was picked to be rich in strong results.

Each compound was assayed on Plasmodium berghei (assay: Screen against P. berghei liver stage (PbLuc), transformed with Luciferase, at 10uM). Settings: tested at 10 uM.
Type: functional, HepG2

| SMILES | INHIBITION |
| --- | --- |
| CC(C)c1ccc(CN2CCCC3(CC2)CN(C)C(=O)O3)cc1 (centres undefined) | -58.7% |
| Cc1noc(CCCNC(=O)N2CCc3ccccc3C2CO)n1 (centres undefined) | 14.4% |
| Cc1nonc1CN(C)c1nc(-c2ccco2)nc2c1CCN(C)CC2 | 75.4% |
| O=C(c1cnccn1)N1CCCC(C2=Nc3ccccc3S(=O)(=O)N2)C1 (centres undefined) | 16.705% |
| Cc1cncc(C2CCCN(C(=O)c3c[nH]c(=O)[nH]c3=O)C2)n1 (centres undefined) | 11% |
| CC(C)N1CC(C(=O)N2CCc3c(nc(CC4CC4)[nH]c3=O)C2)CC1=O (centres undefined) | 20.6% |
| CN(C)C[C@H]1OC[C@@H]2CCN(S(=O)(=O)c3cccs3)C[C@@H]21 | 38.7% |
| Cc1nc(-c2noc3ccc(C(=O)NCCN4CCOCC4)cc23)co1 | 63% |
| CN(Cc1nccs1)C1CCN(c2cccc(-c3cscn3)c2)CC1 | 63.6% |
| Cc1nc2ccc(C(=O)N(CCC#N)CCC#N)cc2nc1C | -37.4% |
| Cc1cc(C2CCCN(CCc3ccc4c(c3)CCO4)C2)n[nH]1 (centres undefined) | 90.2% |
| Cc1cccc(C(=O)N2CCCC(Cc3cncc4ccccc34)C2)n1 (centres undefined) | -22.6% |
| OC(CNc1ccc(Cl)cn1)CN1CCOCC1 (centres undefined) | -58.5% |
| O=C(NS(=O)(=O)c1ccc(F)cc1)C1CCOc2ccccc21 (centres undefined) | 48.5% |
| Cc1ccc(C(=O)N(CC2CCCO2)c2ccncc2)o1 (centres undefined) | 24.1% |
| O=C(Cc1ccccc1O)NC1CCCN(c2ccccc2F)C1=O (centres undefined) | 26.4% |
| OC1CCN(C2CCN(Cc3cccc(Cn4cccn4)c3)CC2)CC1 | 24.9% |
| Cc1cc(C[C@@H]2COC[C@H]2NCc2ccccc2C(F)(F)F)on1 | 50% |
| Cc1cc(CN(C)S(=O)(=O)N2CCCC2c2ccc(C)o2)no1 (centres undefined) | 31.9% |
| Cn1nc(-c2ccccc2)c(Br)c1C(=O)O | 36.9% |
| Cc1cc(C(=O)NC2CCN(c3ncccc3C#N)CC2)no1 | 5.23% |
| Cc1nn(C)c(C)c1NC(=O)Nc1cccnc1N1CCCC1 | 54.3% |
| CCN1CCc2[nH]cnc2C12CCN(Cc1ccc3nsnc3c1)CC2 | 23.6% |
| CCCn1nc(C)c(CNS(=O)(=O)NCc2ccccc2)c1C | -8.66% |
| Cc1ccc(CN(C)C(=O)CNC(=O)N2CCc3ccccc3C2)o1 | -1.45% |
| CCn1c(C)nc2cc(NC(=O)CC3CCCCO3)ccc21 (centres undefined) | 27.5375% |
| COc1cccc(-c2noc(C3CCN(Cc4ccncc4)C3)n2)c1 (centres undefined) | 78.2% |

| SMILES | INHIBITION |
| --- | --- |
| CN(C(=O)Cc1c[nH]c2ccccc12)C1CCN(c2ccccn2)CC1 | 53.8% |
| CCn1cnnc1C1CCN(C(=O)COc2ccc(Cl)cc2)CC1 | -37.7% |
| O=C(c1cc2c([nH]c1=O)CCC2)N1CCCC1c1ccc(F)cc1 (centres undefined) | 20.6% |
| CCCN(Cc1cnn(C)c1)S(=O)(=O)c1cc(C)cc(F)c1 | -6.11% |
| CC(NC(=O)C1CCCC1)c1nncn1C(C)C (centres undefined) | 52.2% |
| Cc1nc(CN2C[C@@H]3CN(C(=O)c4ccoc4C)C[C@@H]3C2=O)cs1 | 64.9% |
| CN(CCc1ccccn1)C(=O)CCC1CCCN(c2cnccn2)C1 (centres undefined) | 27.6% |
| O=C(CCc1ccncc1)N1CCCC(n2cccn2)C1 (centres undefined) | 24.39% |
| CCc1nc(C2CCCN(C(=O)NC3CC3)C2)no1 (centres undefined) | -81.1% |
| OC12CCC(CC1)N(Cc1ccc(F)cc1)C2CN1CCOCC1 (centres undefined) | 9.36% |
| Oc1nc(C2CCN(Cc3ccccn3)CC2)cc2ccccc12 | -13.2% |
| Cc1oc2c(c1C(=O)N1C[C@H](O)[C@]3(CCCO3)C1)CCCC2 | 3.95% |
| CCOc1ccccc1C1CCCN1 (centres undefined) | 15.8% |
| O=C(C1CCOC1)N1C[C@H]2CN(Cc3cccnc3)C(=O)[C@H]2C1 (some centres undefined) | 17.7% |
| O=C(c1ncccn1)N1C[C@@H]2CN(Cc3cccnc3)CCO[C@@H]2C1 | -1.26% |
| COCc1ccc(CNC(=O)C2=NN(c3ccccc3)C(=O)CN2)cc1 | 51.6% |
| CNC(=O)[C@H]1CO[C@H]2CCN(c3ncc(F)cn3)C[C@H]2C1 | 3.58% |
| Cc1cccc(OCC(O)CN2CCN(c3nccs3)CC2)c1 (centres undefined) | 77.4% |
| O=C(Cn1cccn1)N1CCC(Oc2ccc(C(F)(F)F)cn2)CC1 | 40% |
| Cc1noc(C)c1-c1ccc(C2CCCN2C(=O)c2cccnc2)nc1 (centres undefined) | -5.71% |
| Cc1cccc(CN2C(=O)CO[C@@H]3CN(Cc4nccn4C)C[C@H]32)c1 | 36.1% |
| CCO[C@@H]1CC[C@H]2[C@H]1OCCN2Cc1ccoc1 | 35.8% |
| CCCNc1cc(C(=O)N2CCOCC2)nc(C)n1 | 34.6% |
| Cn1cc(CN2CCC3(CC2)COC(COc2ccccn2)C3)cn1 (centres undefined) | 30.3% |
| Cc1nn(C)cc1CN1CCc2c(nc(-c3ccccn3)[nH]c2=O)C1 | 38.8% |
| Cc1nnc(SCC(=O)N2C[C@@H]3CC[C@H]2CN(c2ncccn2)C3)[nH]1 | 19.4% |
| CN1CCN(Cc2ccc(-c3ccc(-c4ccn[nH]4)cc3)nc2)CC1 | 54.9% |
